DT40 TDP1 CPT = DT40-hTDP1 cell growth loss with CPT; Potency, µM (top dose mostly 46.2 µM), inactives show at the top dose activity change, negative = growth inhibition, usual class: inhibitors; chicken DT40 Tdp1-/-;hTDP1 cells + 20 nM CPT, ATP luminescence, 48 h; 420,000 compounds, 12% hits; also: potency is read from the fitted curve at half-maximal effect; nearly all actives have a fitted effect of over 55% in size
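Chicken DT40 Tdp1-/- cells stably complemented with human TDP1 were seeded at 400 cells/well in medium containing 20 nM camptothecin, exposed to pin-transferred compounds, and grown at 37 °C for at least 48 hr. Viability was read as ATP luminescence.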
HT1080-NT tox = kills 2HG-producing HT-1080-NT fibrosarcoma cells; HT-1080-NT fibrosarcoma viability, CellTiter-Glo ATP luminescence, 48 h; Potency, µM (titrated, usually from 46.1 µM), inactives show at the highest dose activity, negative = less viability, usual class: cytotoxic; 360,000 compounds, 1.6% hits;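 also: NT is the 2HG producing partner of a matched IDH1 knockdown line; potency is read from the fitted curve at half-maximal effect; 0% = DMSO-treated cells and -100% = media-only wells without cells; nearly all actives have a fitted effect of over 55% in size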
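HT-1080-NT; 750 cells/well; 5% FBS RPMI; 48 h compound, 37 degrees C; CellTiter-Glo luminescence; curve fitting and curve-class assignment.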
IL1B secr inh = inflammasome signaling inhibition, IL-1 beta readout. THP-1 LPS/ATP IL-1B secretion, AlphaLISA, 16 h; active compounds read low. AID 743279. activity change, % at 57.5 µM. 360,000 compounds, 4.7% hits; in the data active = activity change below about -50%; inconclusive = mostly about -30% to -49%
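Secreted IL-1B measured by AlphaLISA bead assay after 16 h compound exposure of THP-1 cells; compounds (final up to 57.5 uM) added 1 h before LPS (250 ng/mL) and ATP (1.25 mM) stimulation; lower signal means less secretion.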
DT40 TDP1 no CPT = qHTS for Inhibitors of human tyrosyl-DNA phosphodiesterase 1 (TDP1): qHTS in cells in absence of CPT; DT40 Tdp1-/- hTDP1 cells, no CPT, ATP luminescence, 48 h; Potency, µM (highest dose often 46.2 µM), without a hit: at the top dose activity change, negative = growth inhibition, hits mostly inhibitors; 420,000 compounds, 15% hits; AID 686978, 2013; also: potency is read from the fitted curve at half-maximal effect; nearly all actives have a fitted effect of over 55% in size
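DT40 Tdp1-/-;hTDP1 cells, no CPT (DMSO vehicle only), 400 cells/well; compounds pin-transferred; ≥48 hr, 37 °C; CellTiter-Glo 30 min RT dark, luminescence read.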
HT1080 IDH1KD tx = HT-1080 IDH1 knockdown cell toxicity (counter line). HT-1080 IDH1 knockdown viability, ATP luminescence, 48 h. Potency, µM (top dose mostly 46.1 µM), without a hit: at the top dose activity, negative = toxicity, most hits filed as cytotoxic. 360,000 compounds, 2% hits. AID 686971;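 also: potency is read from the fitted curve at half-maximal effect; 0% = DMSO wells and -100% = cell-free medium wells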
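Knockdown cells (IDH1KD HT-1080) received compounds 2 h after plating at 750 cells/well and were kept 48 h at 37 °C in 5% FBS RPMI. A CellTiter-Glo luminescence read gave % activity for curve fitting.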
Numbers without * were called inactive. In the library only some 19% were active in any assay of this set; here they are far more common. Unless noted, calls follow the shape of the dose curve; as a rule, active = well fitted curve in the direction sought with a large enough effect; inconclusive = small, poorly fitted or top-dose-only effect, or another doubt; inactive = no such curve, though single readings can be large; an effect the other way counts as inactive or inconclusive. Unless noted, % is scaled to controls: 0 for no effect and ±100 for the full control effect.

For O=S(=O)(/N=C(/Sc1ccccc1)c1ccccc1)c1ccccc1 the results were DT40 TDP1 CPT 8.2µM*, HT1080-NT tox 2%, IL1B secr inh -104*, DT40 TDP1 no CPT 15µM* and HT1080 IDH1KD tx -9%.
For CC(=O)Nc1cccc(-c2nc3ccccc3o2)c1 the results were DT40 TDP1 CPT -11%, HT1080-NT tox 8%, IL1B secr inh 13, DT40 TDP1 no CPT inconclusive and HT1080 IDH1KD tx 11%.
`Cc1cccc(-n2cc(CN3CCCN(C=O)CC3)c(-c3cccc(F)c3)n2)c1` gave DT40 TDP1 CPT inconclusive, HT1080-NT tox 18%, IL1B secr inh -11, DT40 TDP1 no CPT inconclusive and HT1080 IDH1KD tx -8%.
`COC(=O)CSc1ncc2c(n1)-c1ccccc1N(Cc1ccccc1C)S2(=O)=O` gave DT40 TDP1 CPT -28% and DT40 TDP1 no CPT -25%.
CC(C)(C)OC(=O)N1CCC[C@H]1c1nnc(SCc2ccc(Cl)cc2)o1 was read as DT40 TDP1 CPT inconclusive, HT1080-NT tox 14%, IL1B secr inh inconclusive, DT40 TDP1 no CPT 21µM* and HT1080 IDH1KD tx 1%.
Screening O=[N+]([O-])c1nn(-c2ccc3c(c2)OCCO3)n(O)c1=NCCC1=CCCCC1 returned DT40 TDP1 CPT -26%, HT1080-NT tox 1%, IL1B secr inh -3, DT40 TDP1 no CPT -27% and HT1080 IDH1KD tx -13%.
`COc1cccc(CNC(=O)CN(c2ccc(C(C)C)cc2)S(=O)(=O)c2c(C)n[nH]c2C)c1` gave DT40 TDP1 CPT 16µM* and DT40 TDP1 no CPT 23µM*.
For O=C(NCCc1cccs1)c1ccc(Cn2c(SCc3ccc(F)cc3)nc3cccnc32)cc1 the results were DT40 TDP1 CPT inconclusive and DT40 TDP1 no CPT 21µM*.
`COc1ccc(C2=NOC(Cn3c(Cc4ccc(Cl)cc4)nc4c3c(=O)n(C)c(=O)n4C)C2)cc1` (configuration not stated) gave DT40 TDP1 CPT 26µM*, HT1080-NT tox 3%, IL1B secr inh -29, DT40 TDP1 no CPT 23µM* and HT1080 IDH1KD tx -10%.
For O=[N+]([O-])c1cc(-c2nc(-c3ccccc3)no2)ccc1N1CCCCC1 the results were DT40 TDP1 CPT -17% and DT40 TDP1 no CPT inconclusive.
For Cc1cccc(NC(=O)c2cc([N+](=O)[O-])ccc2N2CCOCC2)c1C the results were DT40 TDP1 CPT -5%, HT1080-NT tox -7%, IL1B secr inh 14, DT40 TDP1 no CPT -16% and HT1080 IDH1KD tx 0%.
Screening COc1ccc2c(c1)c(C(=O)CN1CCC(C(N)=O)CC1)c(C)n2C returned DT40 TDP1 CPT 14%, HT1080-NT tox 0%, IL1B secr inh -13, DT40 TDP1 no CPT -20% and HT1080 IDH1KD tx 9%.
For Cn1c(=O)c2c(ncn2CC(=O)Nc2ccc3c(c2)OCO3)n(C)c1=O the results were DT40 TDP1 CPT -13%, HT1080-NT tox 1%, IL1B secr inh -2, DT40 TDP1 no CPT -7% and HT1080 IDH1KD tx 1%.
For O=[N+]([O-])c1ccc(C[n+]2cc(-c3ccccc3)n3c2CCCCC3)cc1 the results were DT40 TDP1 CPT inconclusive, HT1080-NT tox 3%, IL1B secr inh -7, DT40 TDP1 no CPT 12µM* and HT1080 IDH1KD tx 6%.
`CCOc1ccccc1NC(=O)Nc1ccc2nc(N3CCN(C)CC3)cc(C)c2c1` gave DT40 TDP1 CPT inconclusive and DT40 TDP1 no CPT 23µM*.
`C=CCN(Cc1ccc(Br)s1)C(=O)c1ccc(OCc2c(C)noc2C)cc1` gave DT40 TDP1 CPT inconclusive, HT1080-NT tox -8%, IL1B secr inh -11, DT40 TDP1 no CPT 16µM* and HT1080 IDH1KD tx -14%.
C=CCN(C(=O)C1CSC2(C)CCC(=O)N12)c1nc(-c2ccccc2)cs1 (configuration not stated) was read as DT40 TDP1 CPT 18µM*, HT1080-NT tox -7%, IL1B secr inh -26, DT40 TDP1 no CPT 23µM* and HT1080 IDH1KD tx -22%.
Screening COc1ccc(Nc2cc(C)c3ccc(O)cc3n2)cc1 returned DT40 TDP1 CPT 23µM*, HT1080-NT tox 11%, IL1B secr inh -50*, DT40 TDP1 no CPT 16µM* and HT1080 IDH1KD tx -18%.
COc1ccc(C2=Cc3ccc(OC(C)=O)cc3OC2)cc1 was read as DT40 TDP1 CPT inconclusive, HT1080-NT tox 0%, IL1B secr inh -11, DT40 TDP1 no CPT inconclusive and HT1080 IDH1KD tx 1%.
Screening CCc1nc(OCCN(CC)CC)c2oc3ccccc3c2n1 returned DT40 TDP1 CPT -11%, HT1080-NT tox 2%, IL1B secr inh -25, DT40 TDP1 no CPT -10% and HT1080 IDH1KD tx 1%.
